Source: PubChem BioAssay
An excerpt weighted towards active compounds, which were near 2.5% of everything screened.
D2 ag-1 = Beta-Arrestin HTS for Positive Allosteric Modulators of the Human D2 Dopamine Receptor: Agonists | D(2) dopamine receptor (Homo sapiens), P14416 | DiscoveRx PathHunter D2 beta-arrestin, luminescence, 90 min; 100% = 57 uM dopamine signal | activation, % (no concentration beside the values) | actives 0.084% (n = 360,000) | AID 624465, 2012; in the data active = activation above about 40%; inconclusive = between about 15% and that limit
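Agonist mode: compounds alone added to overnight-plated D2 PathHunter cells for 90 min at 37 C, with 57 uM final dopamine (EC100) defining full response. Beta-arrestin recruitment detected by chemiluminescent reagent, read after 1 h at ambient temperature.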
D2 PAM-1 = Beta-Arrestin HTS for Positive Allosteric Modulators of the Human D2 Dopamine Receptor: Potentiators | potentiation, % (concentration not given with the values) | D(2) dopamine receptor (Homo sapiens), P14416 | DiscoveRx D2 beta-arrestin cells, luminescence, 90 min; 100% = 57 uM dopamine signal | actives 0.23% (n = 360,000); in the data active = potentiation above about 50%; inconclusive = mostly about 30% to 49%
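D2 cells co-treated with compound plus 50 nM dopamine (EC20) for 90 min at 37 deg C to detect potentiation. Beta-arrestin recruitment was read as enzyme-fragment luminescence after 1 h at ambient temperature. Full response was set by 57 uM dopamine.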
D2 ag-2 = HTS Assay for Allosteric Agonists of the Human D2 Dopamine Receptor: Primary Screen for Agonists | D(2) dopamine receptor (Homo sapiens), P14416 | HEK293 T-REx D2 cells, calcium flux agonist mode | activation, % at 2 µM | actives 0.53% (n = 340,000) | AID 485358, 2010;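 active = activation over 3 SD above normal in the single-dose calcium agonist read, cut at about 30% in these data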; also: 0% is about no effect
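In this primary screen, compounds producing a positive calcium signal within 180 s of addition to tetracycline-induced, force-coupled HEK293 Trex D2 cells are flagged; cells are dye-loaded with a no-wash calcium kit beforehand.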
Anesthetic bind = qHTS Assay for Identification of Novel General Anesthetics | Potency, µM (titrated, usually from 77.5 µM), without a hit: at the highest dose activity change, negative = displacement, most hits filed as inhibitors | Ferritin light chain (Equus caballus), P02791 | apoferritin/1-aminoanthracene competitive binding, fluorescence | actives 0.074% (n = 350,000); also: potency is read from the fitted curve at half-maximal effect; % is scaled to controls: 0 for no effect and ±100 for the full control effect; nearly all actives have a fitted effect of over 20% in size
Target sequence (P02791 2-175 limits assumed): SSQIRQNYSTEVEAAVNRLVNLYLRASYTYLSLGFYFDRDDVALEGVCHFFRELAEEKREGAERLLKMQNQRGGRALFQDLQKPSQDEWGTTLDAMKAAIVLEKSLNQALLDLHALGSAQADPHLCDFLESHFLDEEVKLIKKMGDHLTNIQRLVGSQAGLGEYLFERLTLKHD
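10 uM apoferritin + 50% sat. 1-AMA, PBS; cpd 10 min RT; Ex380/Em535 endpoint; normalized to free probe vs complex; 4-param Hill fit; propofol titration as pos. ctrl.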
D2 PAM-2 = HTS Assay for Positive Allosteric Modulators of the Human D2 Dopamine Receptor: Primary Screen for Potentiators; potentiation, % at 10 µM; HEK293 T-REx D2, calcium flux, EC20 dopamine potentiation; D(2) dopamine receptor (Homo sapiens), P14416; actives 0.34% (n = 340,000);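 active = potentiation over 3 SD above the plate norm, cut at about 30% in these data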; also: 0% is about no effect
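Calcium flux readout, no-wash dye, 1 read/s. Inducible HEK293 Trex D2 line, overnight 30 C. Compound alone 180 s (agonist flags), then EC20 dopamine, another 180 s to score potentiation.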
D2 antag = HTS Assay for Allosteric Antagonists of the Human D2 Dopamine Receptor: Primary Screen for Antagonists. inhibition, % at 10 µM. D(2) dopamine receptor (Homo sapiens), P14416. HEK293 TREx D2 cells, calcium flux, dopamine EC80. AID 485344, 2010. actives 2% (n = 340,000); in the data active = inhibition above about 30%; inactive = below that, where a call was filed; also: 0% is about no effect
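Tetracycline-induced HEK293 T-REx cells expressing D2 force-coupled to calcium signalling were dye-loaded, exposed to compound for 180 s, then challenged with an EC80 of dopamine; calcium flux was followed kinetically for a further 180 s.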
D3 ag = qHTS of D3 Dopamine Receptor Agonist: D3 Dopamine Receptor B-arrestin Agonist Confirmatory Assay | shares compounds with D2 ag-2 | DiscoveRx D3 beta-arrestin cells, luminescence, 90 min | Potency, µM (series often up to 76.9 µM), for the others: at the highest dose activation, usual class: activators | actives 4% (n = 2,300);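 also: potency is read from the fitted curve at half-maximal effect; 100% = dopamine control response; nearly all actives have a fitted effect of over 70% in size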
Target sequence (P35462 whole entry, looked up): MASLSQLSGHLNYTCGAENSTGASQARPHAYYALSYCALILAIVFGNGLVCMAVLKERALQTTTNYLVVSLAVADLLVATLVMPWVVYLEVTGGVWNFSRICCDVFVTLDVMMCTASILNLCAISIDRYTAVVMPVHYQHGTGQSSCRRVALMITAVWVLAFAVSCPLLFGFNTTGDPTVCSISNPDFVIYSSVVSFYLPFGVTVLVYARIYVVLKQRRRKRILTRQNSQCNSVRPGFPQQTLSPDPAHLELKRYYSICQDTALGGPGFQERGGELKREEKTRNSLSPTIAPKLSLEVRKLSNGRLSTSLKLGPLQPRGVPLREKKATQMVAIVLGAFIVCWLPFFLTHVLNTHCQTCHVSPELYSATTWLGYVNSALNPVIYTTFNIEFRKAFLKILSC
D2 ag-3 = qHTS of D3 Dopamine Receptor Agonist: D2 Dopamine Receptor B-arrestin Agonist Counterscreen. shares compounds with D2 ag-2. DiscoveRx PathHunter D2 beta-arrestin, luminescence, 90 min; response scale: percent relative to full dopamine signal. Potency, µM (titrated, usually from 76.9 µM), inactives show at the top dose activation, actives largely listed as activators. actives 5.9% (n = 2,300); also: potency is read from the fitted curve at half-maximal effect; % of control where 0% means no effect; nearly all actives have a fitted effect of over 70% in size
Active calls of the source: *. Unless noted, calls follow the shape of the dose curve; as a rule, active = well fitted curve in the direction sought with a large enough effect; inconclusive = small, poorly fitted or top-dose-only effect, or another doubt; inactive = no such curve, though single readings can be large; an effect the other way counts as inactive or inconclusive.

Screening COC(CNC(=O)Cn1nc(Cc2ccncc2)c2ccccc2c1=O)OC returned D2 ag-1 1.9, D2 PAM-1 -12.3, D2 ag-2 -0.1, Anesthetic bind -3.9%, D2 PAM-2 2.2, D2 antag -12.5, D3 ag -0.6% and D2 ag-3 3.7%.
For O=S(=O)(CCN1CCN(c2ccccn2)CC1)c1ccc(Cl)cc1Cl the results were D2 ag-1 3.4, D2 PAM-1 -8.9, D2 ag-2 50.3*, Anesthetic bind -3.6%, D2 PAM-2 -6.3, D2 antag 12.0, D3 ag 19.1% and D2 ag-3 10.5%.
`COc1ccc(CNC(C)CCc2ccccc2)cc1` (stereo unspecified) gave D2 ag-1 3.5, D2 PAM-1 -24.5, D2 ag-2 64.5*, Anesthetic bind -8.3%, D2 PAM-2 -26.1, D2 antag 61.5*, D3 ag -1.1% and D2 ag-3 9.7%.
`Cc1cc(C)cc(N(C(=O)CNC(=O)c2ccco2)C(C(=O)NC2CCCC2)c2ccncc2)c1` (stereo unspecified) gave D2 ag-1 -2.5, D2 PAM-1 -2.1, D2 ag-2 1.1, Anesthetic bind -4.6%, D2 PAM-2 5.2 and D2 antag -3.7.
`O=C(Cc1csc(Nc2nc(=S)[nH]c3ccccc23)n1)NCCCN1CCN(c2ccccc2F)CC1` gave D2 ag-1 12.7, D2 PAM-1 -27.8, D2 ag-2 47.4*, Anesthetic bind 2.5%, D2 PAM-2 -19.2, D2 antag 67.4*, D3 ag 9.3% and D2 ag-3 15.0%.
Screening Cc1ccc2nc(-c3ccccc3C)oc(=O)c2c1 returned D2 ag-1 -4.1, D2 PAM-1 2.3, D2 ag-2 0.2, Anesthetic bind -13.1%, D2 PAM-2 0.9 and D2 antag 19.5.
O=C(c1cccc(Br)c1)N1CCCC1 was read as D2 ag-1 -2.1, D2 PAM-1 -13.1, D2 ag-2 -0.8, Anesthetic bind -7.8%, D2 PAM-2 -4.1 and D2 antag 9.7.
`O=C(Cc1cccc(F)c1)Nc1ccc2c(c1)CCC2` gave D2 ag-1 0.3, D2 PAM-1 -4.3 and Anesthetic bind 7.3%.
CC1CN(C)C(C)C/C1=N/Oc1ccccc1[N+](=O)[O-] (stereo unspecified) was read as D2 ag-1 6.7, D2 PAM-1 -10.7, D2 ag-2 41.5*, Anesthetic bind -21.7%, D2 PAM-2 -18.5, D2 antag 24.9, D3 ag 20.2% and D2 ag-3 18.0%.
`Cc1ccc(C(=O)Nc2cc(-c3nc4ncccc4o3)ccc2C)c(C)c1` gave Anesthetic bind -1.9% and D2 PAM-2 8.2.
`Cc1cc(OCc2cc(C(=O)NC3CCC3)no2)cc(C)c1Cl` gave D2 ag-1 2.1, D2 PAM-1 -1.7, D2 ag-2 0.3, Anesthetic bind 7.1%, D2 PAM-2 -1.8, D2 antag 43.0*, D3 ag 6.2% and D2 ag-3 6.6%.
CCOc1ccccc1C(=O)NCC(=O)NNC(=O)CN(C)S(=O)(=O)c1ccc(Cl)cc1 was read as D2 ag-1 inconclusive, D2 PAM-1 -10.4, D3 ag inconclusive and D2 ag-3 inconclusive.
`O=C(N/N=C/c1ccc(OC(F)F)cc1OC(F)F)c1cccc(S(=O)(=O)N2CCOCC2)c1` gave D2 ag-1 -2.4, D2 PAM-1 1.8, D2 ag-2 0.6, Anesthetic bind -19.2%, D2 PAM-2 3.8 and D2 antag -26.1.
`COc1cc(C#Cc2c(-c3cncn3C)n(C)c3ccc(-c4cnc(OC)nc4)cc23)cc(OC)c1` gave D2 ag-1 2.9, D2 PAM-1 -19.5, D2 ag-2 -0.9, D2 PAM-2 9.0, D2 antag 6.9, D3 ag -2.6% and D2 ag-3 -2.8%.
For COc1ccc(S(=O)(=O)Nc2ccccc2C(=O)NC2CC2)cc1NC(C)=O the results were D2 ag-1 -4.2, D2 PAM-1 -2.7, D2 ag-2 0.4, D2 PAM-2 4.8 and D2 antag 3.6.
Screening O=C(c1cccc(S(=O)(=O)Nc2ccccc2Cl)c1)N1CCN(c2ccccc2O)CC1 returned D2 ag-1 14.6, D2 PAM-1 -1.3, D2 ag-2 -0.1, D2 PAM-2 7.2, D2 antag 14.5, D3 ag 10.9% and D2 ag-3 7.8%.
Screening Cc1ccc2c(c1)[C@H]1[C@H](CO2)[C@H](c2ccccc2)[C@]2(C)C(=O)N(Cc3ccc(Cl)cc3)CC(=O)N12 returned D2 ag-1 -1.9, D2 PAM-1 -6.9, D2 ag-2 0.2, D2 PAM-2 9.5, D2 antag -1.8, D3 ag -8.7% and D2 ag-3 -4.5%.
For CCOC(=O)c1oc2c(c1C)C(=O)CCC2 the results were D2 ag-1 -0.1, D2 PAM-1 -1.3, D2 ag-2 -0.4, Anesthetic bind -1.7%, D2 PAM-2 -10.2, D2 antag 7.1, D3 ag -10.7% and D2 ag-3 -1.2%.
`COc1ccc(NC(=O)COc2cc(C)cc(C)c2)cc1S(=O)(=O)N1CCCCC1` gave D2 ag-1 -4.8 and D2 PAM-1 -2.8.
